# Assay outcomes: PubChem, National Center for Advancing Translational Sciences (NCATS)
# Sampled rows, rich in hits. Any-hit rate of the full collection: about 10%.
# ALDH1A1 inh: qHTS Assay for Inhibitors of Aldehyde Dehydrogenase 1 (ALDH1A1) | Aldehyde dehydrogenase 1A1 (Homo sapiens), P00352 | Purified ALDH1A1, NADH fluorescence, propionaldehyde substrate | Potency, µM (highest dose often 75.3 µM), without a hit: at the top dose activity, negative = inhibition, usual class: inhibitors | 220,000 compounds, 7.3% hits;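 further: potency means the concentration at half of the fitted maximal effect; plate controls were no enzyme wells and a reference inhibitor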
# Target sequence (P00352 whole entry, looked up): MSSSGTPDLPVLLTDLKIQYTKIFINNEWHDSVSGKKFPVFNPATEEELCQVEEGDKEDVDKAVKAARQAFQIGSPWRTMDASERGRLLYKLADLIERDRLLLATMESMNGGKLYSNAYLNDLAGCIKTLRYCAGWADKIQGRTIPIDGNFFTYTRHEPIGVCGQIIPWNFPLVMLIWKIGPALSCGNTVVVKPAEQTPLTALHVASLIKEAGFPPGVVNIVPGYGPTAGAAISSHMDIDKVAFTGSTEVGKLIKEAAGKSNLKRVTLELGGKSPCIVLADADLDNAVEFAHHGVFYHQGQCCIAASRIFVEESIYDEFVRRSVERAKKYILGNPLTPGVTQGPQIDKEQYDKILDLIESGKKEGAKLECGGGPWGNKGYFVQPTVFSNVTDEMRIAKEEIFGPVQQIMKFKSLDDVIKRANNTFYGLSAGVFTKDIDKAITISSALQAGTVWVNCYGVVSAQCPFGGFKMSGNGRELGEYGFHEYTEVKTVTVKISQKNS
# PNC assembly inh: High Content Assay for Compounds that inhibit the Assembly of the Perinucleolar Compartment; PC3M PTB-GFP, PNC prevalence imaging, 16 h; active compounds read low; activity change (PNC), negative = inhibition, % at 10 µM; 140,000 compounds, 3.1% hits; AID 2417, 2010;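 active means readout at or below -70, meaning at least 70% loss of cells showing the perinucleolar compartment, a nuclear body marking cancer cells; inconclusive means readout between -30 and a set limit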;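 further: plate controls were DMSO wells for no effect and camptothecin positive control wells for full effect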
#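 PC3M cells stably expressing PTB-GFP, 750–1000 cells/well, treated 16 h at 37 °C with compound (23 nl of library stock), in duplicate. After paraformaldehyde fixation and Hoechst stain, imaged at 20x; PNC prevalence scored by image analysis.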
# KinaseGlo FLuc: Counterscreen for Luciferase (Kinase-Glo TM) Inhibition; Luciferin 4-monooxygenase (Photuris pensylvanica), Q27757; Kinase-Glo luciferase, ATP luminescence, 8 min; Potency, µM (highest dose often 38.3 µM), without a hit: top-dose activity change, negative = inhibition, usual class: inhibitors; 200,000 compounds, 0.28% hits; AID 1379, 2008; active means well fitted inhibition curve with a large enough effect; inconclusive means small, poorly fitted or top-dose-only effect; further: potency means the concentration at half of the fitted maximal effect; nearly all actives have a fitted effect of over 60% in size
#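 Compound is pinned into ATP-containing buffer (10 uM ATP, imidazole pH 7.2, 7 mM MgCl2). Kinase-Glo luciferase reagent is then added. Light output is recorded following an 8-min room-temperature incubation.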
# LMNA splice mod: qHTS Assay for Modulators of Lamin A Splicing; HeLa LMNA splicing GFP/RFP minigene ratio, 48 h; Potency, µM (top dose mostly 46.1 µM), for the others: top-dose ratio change, negative = inhibition, usual class: inhibitors; 200,000 compounds, 0.01% hits; AID 1487, 2009; active means well fitted inhibition curve with a large enough effect in the signal ratio, with a control signal flat, not every such curve was filed as active; inconclusive means small, poorly fitted or top-dose-only effect, or effect the other way, or a change in a side signal; the % refers to the signal ratio; further: potency means the concentration at half of the fitted maximal effect
#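 Read-out is the ratio of GFP to DsRed2 object intensity, acquired by 488 nm laser-scanning cytometry on HeLa lamin A-EGFP minigene reporter cells. Compound incubation 48 hrs at 37 °C in Opti-MEM with 2% FBS; DMSO 0.5% final.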
# HPGD inh: qHTS Assay for Inhibitors of HPGD (15-Hydroxyprostaglandin Dehydrogenase) | 15-hydroxyprostaglandin dehydrogenase [NAD(+)] (Homo sapiens), P15428 | purified HPGD, NADH fluorescence kinetic, PGE2 substrate | Potency, µM, for inactives: at the top dose activity change, negative = inhibition, most hits filed as inhibitors | 150,000 compounds, 4.3% hits | AID 894, 2007; further: potency means the concentration at half of the fitted maximal effect
# Target sequence (P15428 whole entry, looked up): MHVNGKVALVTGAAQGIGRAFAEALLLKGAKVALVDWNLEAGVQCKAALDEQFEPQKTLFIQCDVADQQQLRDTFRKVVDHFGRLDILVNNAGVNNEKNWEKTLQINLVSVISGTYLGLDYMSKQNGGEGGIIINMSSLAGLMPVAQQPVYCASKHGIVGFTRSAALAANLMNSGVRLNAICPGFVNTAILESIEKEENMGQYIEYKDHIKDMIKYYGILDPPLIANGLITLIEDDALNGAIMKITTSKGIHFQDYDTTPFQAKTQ
#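 20 nM HPGD preincubated 15 min at room temperature with compound in 50 mM Tris-HCl pH 8, 0.01% Tween 20. Started with 1 mM NAD+ and 30 uM prostaglandin E2; NADH fluorescence (360/450 nm) read 5 times over 30-s intervals, last minus first.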
# The depositor's hits bear a star; u = inconclusive; x = no result shown; ! = not confirmed by another sample; [ ] = dose if it differs, or a comment. Unless noted, the call rests on the fitted dose curve; in most records, active means well fitted inhibition curve with a large enough effect (not every such curve was filed as active); inconclusive means small, poorly fitted or top-dose-only effect, or another doubt; inactive means no such curve, though single readings can be large or run the other way. Unless noted, on the % scale 0 is the no-effect control and ±100 the full control effect.
SMILES,ALDH1A1 inh,PNC assembly inh,KinaseGlo FLuc,LMNA splice mod,HPGD inh
Cc1noc(C(=O)Nc2sc3c(c2C#N)CCC3)c1Cl,12.6µM*,-20.5,17.8%,u,25.1µM*
CCCN1[C@H](C(=O)OC)C[C@@H]2CC[C@@H](O)C[C@@H]21,0.0%,x,-1.0%,x,-7.5%
c1cncc(CNc2cc(-c3ccc4c(c3)OCO4)ncn2)c1,u,x,-20.1%,9.6%,u
COc1cccc(-c2cc(C(F)(F)F)n3nc(C(=O)N4CCC5(CC4)OCCO5)cc3n2)c1,12.6µM*,-18.9,-1.3%,-0.9%,11.2µM*
C[C@H]1[C@@H](O)[C@@H](C)/C=C\C=CCC\C=C/C=C\C=C/C=C[C@@H](O[C@H]2O[C@@H](C)[C@@H](O)[C@@H](N)[C@@H]2O)C[C@@H]2O[C@@](O)(C[C@@H](O)[C@H]2C(=O)O)C[C@@H](O)[C@@H](O)CC[C@@H](O)C[C@@H](O)C[C@@H](O)CC(=O)O[C@H]1C,8.3%[20.9 µM],x,-4.6%[17.1 µM],-4.8%,-15.7%
O=C(c1ccc(N2CCCCCC2)c([N+](=O)[O-])c1)N1CCC2(CC1)OCCO2,11.2µM*,x,2.5%,13.2%[46 µM],x
CN(C)C(=O)Nc1cccc(C(F)(F)F)c1,2.7%,x,x,x,-4.1%
NC1(P(=O)(O)O)CCCCC1,3.7%[13.5 µM],x,-0.9%[7.66 µM],x,-9.9%
COc1cc(/C=N/NP(=S)(c2ccccc2)c2ccccc2)ccc1O,u,35.9,1.5%,3.0%,-20.6%
CN1C(=O)C(=Cc2ccccc2Oc2ccc(Cl)c(F)c2)C(=O)N(C)C1=O,u,31.6,1.9%,-1.1%,11.2µM*
CSc1ncc(/C=C2/C(=O)NC(=O)N(c3ccc(C)cc3)C2=O)cn1,u,x,-3.4%,2.2%[46 µM],x
C[C@H]1O[C@@H](O[C@H]2[C@@H](O)C[C@H](O[C@H]3[C@@H](O)C[C@H](O[C@H]4CC[C@@]5(C)[C@H](CC[C@@H]6[C@@H]5CC[C@]5(C)[C@@H](C7=CC(=O)OC7)CC[C@]65O)C4)O[C@@H]3C)O[C@@H]2C)C[C@H](O)[C@@H]1O,5.5%,-81.7*,-0.3%,u,-3.7%
CC(C)N1CCN(Cc2ccccc2C(F)(F)F)CC1CCO (stereo not drawn),7.6%,x,-2.7%,6.1%[46 µM],x
C=CCn1c(O)c(/C(CC)=N/NC(=S)Nc2ccccc2)c(=O)[nH]c1=O,17.8µM*,x,x,x,x
O=c1c(O)c(-c2ccc(O)c(O)c2)oc2cc(O)cc(O)c12,12.6µM*!,x,0.1%,u,20µM*!
C=C(CC1(C(C)NP(=O)(c2ccccc2)c2ccccc2)CC1)c1ccccc1 (stereo not drawn),5.2%,x,-3.0%,x,-11.6%
CCCC(C)C1C(C#N)=C(N)Oc2c1c(=O)oc1ccccc21 (stereo not drawn),-2.2%,12.6,-1.5%,-13.3%,u
O=c1[nH]c(=O)n(Cc2ccccc2)c(O)c1/C=C1\C=Nc2ccccc21,u,x,-1.1%,x,x
CC(=O)c1ccc(OC(C)C)c(Cc2c(O)[nH]c(=S)[nH]c2=O)c1,17.8µM*,x,0.5%,x,x
CCN(CCNc1ccc([N+](=O)[O-])c2cccnc12)S(=O)(=O)c1ccc(Cl)cc1,2.82µM*,-2.5,-1.4%,5.5%,-11.3%
CC(C)(C)C(=O)C1C(=O)c2ccccc2C1=O,15.8µM*,x,x,x,-10.8%
O=C1CCC[C@H]2[C@H]3CCCN4CCCC(=CN12)[C@@H]34,0.1%,x,-3.0%,x,-9.3%
CC(C)[C@@]1(NC(=O)[C@H]2CC3c4cccc5[nH]cc(c45)C[C@H]3N(C)C2)O[C@@]2(O)C3CCCN3C(=O)[C@@H](Cc3ccccc3)N2C1=O (stereo partly drawn),-1.5%,x,x,u,x
O=c1c2ccccc2nc(/C=C/c2ccc(O)cc2)n1-c1ccccc1O,-12.4%,x,x,x,x
Cc1cc(OCc2nn[nH]n2)c2c3c(c(=O)oc2c1)CCCC3,u,-17.5,x,1.1%,x
SMILES,ALDH1A1 inh,PNC assembly inh,KinaseGlo FLuc,LMNA splice mod,HPGD inh
O=C1NC(=O)C(=Cc2cc3c(cc2[N+](=O)[O-])OCO3)C(=O)N1,15.8µM*,x,-3.5%,-7.8%[46 µM],x
CCC(=NCc1ccco1)c1c(O)[nH]c(=O)[nH]c1=O,3.6%,35.8,-4.5%,7.7%,-1.2%
COc1ccc(N2C(=O)NC(=O)/C(=C/c3ccc4c(c3)Cc3ccccc3-4)C2=O)cc1,u,x,0.1%,x,x
NC(=O)c1sc2nc3c(c(-c4cccs4)c2c1N)CCCC3,u,20.4,-3.1%,u,u
O=[N+]([O-])c1ccccc1CNCCc1ccc(F)cc1,u,-4.5,-4.7%,-3.7%,-2.5%
COc1ccccc1N1CCN(C2CCN(C(=O)c3cc(OC)c(OC)c(OC)c3)CC2)CC1,u,-0.4,2.6%,4.5%,-14.6%
CC(C)(C)OC(=O)N1CC[C@H]1COc1cnc[c]([Sn]([CH3])([CH3])[CH3])c1,3.3%[13.5 µM],x,1.9%[39.9 µM],x,0.5%
CC1CCC(C(C)C)C(OP(=O)(c2ccc(N(C)C)cc2)C(O)c2cccnc2)C1 (stereo not drawn),-1.7%,-113.8*,-3.8%,u,-1.5%
CCC(C)N1C(=O)/C(=C/c2ccc3c(c2)CCN3CCCCl)C(=O)NC1=S (stereo not drawn),0.224µM*,u,-25.4%,u,25.1µM*
CC(=O)NC(C)Cc1ccccc1 (stereo not drawn),-2.1%,3.1,0.7%,11.9%,-29.5%
CN(C)C(Cc1ccccc1)C(=O)c1ccc(-c2ccccc2)cc1 (stereo not drawn),u,-13.8,-2.7%,-14.3%,-26.7%
O=Cc1cn(Cc2ccccc2[N+](=O)[O-])c2ccccc12,1.26µM*,-0.7,-1.6%,u,-12.5%
COc1ccc(C(c2ccc(OC)cc2)C(Cl)(Cl)Cl)cc1,14.1µM*!,x,0.3%,-7.6%,-8.3%
CC(=O)O[C@H]1C[C@H]2CC[C@@H]3[C@@H](CC[C@]4(C)[C@H](OC(C)=O)[C@H]([N+]5(C)CCCCC5)C[C@@H]34)[C@]2(C)C[C@H]1[N+]1(C)CCCCC1,-6.0%[20.9 µM],x,-1.6%[17.1 µM],-11.3%,-4.3%
Cc1cc(OC(=O)c2ccco2)c2c3c(c(=O)oc2c1)CCC3,10µM*,-13.5,x,u,x
Cc1ncc([N+](=O)[O-])n1CCN=[N+]=[N-],9.2%[13.5 µM],x,-6.2%[7.66 µM],x,-0.6%
Cc1nc2cc(C(=O)N3CCC4(CC3)OCCO4)ccc2n1-c1ccc(Br)cc1,u,33.9,-3.1%,4.6%,8.91µM*
COc1c2ccoc2cc2oc(=O)ccc12,20µM*,x,-0.4%,x,-0.7%
COc1ccc(C(=O)C(Cc2ccccc2)N(C)C)cc1 (stereo not drawn),28.2µM*,u,5.7%,-7.2%,-3.5%
ClCCCl,u,x,x,x,-1.4%
Cc1cc(OCc2ccc([N+](=O)[O-])cc2)c2c3c(c(=O)oc2c1)CCCC3,28.2µM*,22.0,-2.2%,1.4%,u
CCCCC/C=C\C/C=C\CCCCCCCC(=O)NCCO,7.9%,x,-0.2%,x,-1.7%
c1ccc(CC(NCc2ccco2)c2ccccc2)cc1 (stereo not drawn),-4.6%,x,-2.4%,7.4%[9.22 µM],x
CC(=O)[C@@]1(O)CC[C@H]2C3CCC4=CC(=O)CC[C@]4(C)C3CC[C@@]21C (stereo partly drawn),3.1%,x,-1.3%,u,-12.9%
CNCCc1c[nH]c2ccccc12,17.8µM*,x,-1.8%,-25.2%[46 µM],x
